Results taken from PubChem BioAssay (NCI).
The panel holds about 83,000 compounds, 20% with a hit somewhere; the sample as a whole holds those more often.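 48-hour exposure, single concentration, 96-well plates; percent growth endpoint where 0 means no net growth. Active: below 10.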 Activity calls are given as the source filed them.

Assays:
Assay in all cases: NCI-60 one-dose screen, 48 h (100 = growth as untreated, 0 = no growth, -100 = all killed)
Conditions in all cases: 10 µM unless noted
NCI-H23 lung = test system: NCI-H23 lung
NCI-H226 lung = test system: NCI-H226 lung
NCI-H322M lung = test system: NCI-H322M lung
HOP-62 NSCLC = test system: HOP-62 NSCLC
NCI-H460 lung = test system: NCI-H460 lung
HOP-92 NSCLC = test system: HOP-92 NSCLC
NCI-H522 lung = test system: NCI-H522 lung
A549/ATCC NSCLC = test system: A549/ATCC NSCLC
786-0 renal = test system: 786-0 renal
COLO 205 colon = test system: COLO 205 colon
DU-145 prostate = test system: DU-145 prostate
K-562 leukemia = test system: K-562 leukemia
MALME-3M melanoma = test system: MALME-3M melanoma
MDA-MB-231 breast = test system: MDA-MB-231 breast
SF-268 CNS = test system: SF-268 CNS
SF-295 CNS = test system: SF-295 CNS
SF-539 CNS = test system: SF-539 CNS
UACC-257 melanoma = test system: UACC-257 melanoma
M14 melanoma = test system: M14 melanoma

Measured: growth

NC(=O)C1(N2CCCCC2)CCN(CCCC(=O)c2ccc(F)cc2)CC1
active: NCI-H522 lung -30.2% | DU-145 prostate 5.34% | SF-295 CNS 4.82% | SF-539 CNS -3.17%
inactive: NCI-H23 lung 31.6% | NCI-H226 lung 43.7% | NCI-H322M lung 52.5% | HOP-62 NSCLC 38.3% | NCI-H460 lung 11.9% | HOP-92 NSCLC 92.5% | A549/ATCC NSCLC 79.3% | 786-0 renal 49.8% | COLO 205 colon 13.9% | K-562 leukemia 10.8% | MALME-3M melanoma 57.1% | MDA-MB-231 breast 29.7% | SF-268 CNS 38.4% | UACC-257 melanoma 47.1% | M14 melanoma 44.8%

CN1CCN(c2cc(F)c(NC3=C(Cl)C(=O)c4ncccc4C3=O)c(F)c2)CC1
inactive: NCI-H226 lung 85.3% | NCI-H322M lung 102% | HOP-62 NSCLC 83.3% | A549/ATCC NSCLC 74.6% | COLO 205 colon 34% | SF-268 CNS 48.7% | SF-295 CNS 78.8%
active: NCI-H23 lung -61.2% | NCI-H460 lung 9.91% | HOP-92 NSCLC -79.9% | NCI-H522 lung -59.7% | 786-0 renal -72% | DU-145 prostate -67.6% | K-562 leukemia -0.834% | MALME-3M melanoma -96.1% | MDA-MB-231 breast -32% | SF-539 CNS -25.1% | UACC-257 melanoma -62.2% | M14 melanoma -40.5%

Cc1cccc(Oc2ccc(Nc3ncnc4ccc(NC(=O)CNCCO)cc34)cc2Cl)c1
inactive: NCI-H23 lung 85.1% | NCI-H226 lung 96.7% | NCI-H322M lung 18.9% | HOP-62 NSCLC 78.2% | NCI-H460 lung 39.2% | HOP-92 NSCLC 30.4% | NCI-H522 lung 31.6% | A549/ATCC NSCLC 52.8% | 786-0 renal 55.7% | COLO 205 colon 56.2% | DU-145 prostate 44.3% | K-562 leukemia 13.5% | MALME-3M melanoma 70.5% | MDA-MB-231 breast 74.3% | SF-268 CNS 61.7% | SF-295 CNS 79.9% | SF-539 CNS 64.6% | UACC-257 melanoma 93.4% | M14 melanoma 74.3%

CCN(CC)CCCCCCNc1cc(OC)cc2cccnc12
active: NCI-H522 lung 5.26% | 786-0 renal -50.7% | COLO 205 colon -68.9% | K-562 leukemia -47.8% | MALME-3M melanoma -77.4% | M14 melanoma -28.7%
inactive: NCI-H23 lung 85.5% | NCI-H226 lung 97.4% | NCI-H322M lung 96% | HOP-62 NSCLC 92.1% | NCI-H460 lung 32.6% | HOP-92 NSCLC 85.2% | A549/ATCC NSCLC 80.3% | DU-145 prostate 40.8% | MDA-MB-231 breast 32.6% | SF-268 CNS 79.3% | SF-295 CNS 86.5% | SF-539 CNS 68.5% | UACC-257 melanoma 115%

c1ccc(-c2nnc(Nc3ccc4c(c3)OCCO4)o2)c(NCc2ccncc2)c1
active: NCI-H23 lung 2.75% | NCI-H226 lung -9.34% | NCI-H460 lung 4.52% | NCI-H522 lung -34.5% | COLO 205 colon -68.8% | DU-145 prostate -22% | SF-295 CNS 3.68% | SF-539 CNS -2.94% | M14 melanoma -17.8%
inactive: NCI-H322M lung 40.4% | HOP-62 NSCLC 25.3% | HOP-92 NSCLC 77.7% | A549/ATCC NSCLC 22.6% | 786-0 renal 17.1% | K-562 leukemia 12.1% | MALME-3M melanoma 53.6% | MDA-MB-231 breast 15.4% | SF-268 CNS 14.3% | UACC-257 melanoma 68.3%

COc1ccc(C2CC(c3cccc(Nc4ccncc4)c3)=NN2c2cc(Cl)cc(Cl)c2)cc1 (configuration not stated)
inactive: NCI-H23 lung 80.2% | NCI-H226 lung 87.6% | NCI-H322M lung 75.9% | HOP-62 NSCLC 25.1% | HOP-92 NSCLC 54.9% | A549/ATCC NSCLC 26.5% | 786-0 renal 99.2% | DU-145 prostate 13.3% | MDA-MB-231 breast 44.7% | SF-268 CNS 66.3% | SF-295 CNS 72.4% | SF-539 CNS 78% | UACC-257 melanoma 62% | M14 melanoma 97%
active: NCI-H460 lung -77.6% | NCI-H522 lung 4.77% | COLO 205 colon -55.1% | K-562 leukemia 0.631% | MALME-3M melanoma -40.6%

CCOC(=O)c1cnc2c(cnn2CC)c1NN=C(C)C
inactive: NCI-H23 lung 96.5% | NCI-H226 lung 86.6% | NCI-H322M lung 94.6% | HOP-62 NSCLC 76.6% | NCI-H460 lung 106% | HOP-92 NSCLC 73.9% | NCI-H522 lung 74.4% | A549/ATCC NSCLC 96.2% | 786-0 renal 86.5% | COLO 205 colon 113% | DU-145 prostate 100% | K-562 leukemia 62.9% | MALME-3M melanoma 99.7% | MDA-MB-231 breast 91.6% | SF-268 CNS 92.4% | SF-295 CNS 96.1% | SF-539 CNS 94.8% | UACC-257 melanoma 113% | M14 melanoma 106%

COc1ccc(C2CC(c3cccc(Nc4ccncc4)c3)=NN2c2ccccc2)cc1 (configuration not stated)
inactive: NCI-H23 lung 82.8% | NCI-H226 lung 94.7% | NCI-H322M lung 68.2% | HOP-62 NSCLC 43.9% | HOP-92 NSCLC 47.6% | NCI-H522 lung 39.9% | A549/ATCC NSCLC 39.9% | DU-145 prostate 42.2% | MDA-MB-231 breast 62.5% | SF-268 CNS 72.2% | SF-295 CNS 64% | SF-539 CNS 59.7%
active: NCI-H460 lung -40.8% | 786-0 renal -4.64% | COLO 205 colon -55% | K-562 leukemia 1.17% | MALME-3M melanoma -70% | UACC-257 melanoma -35.6% | M14 melanoma -46%
